The numbers were not newly measured in PubChem BioAssay AID977610, which cites them from elsewhere.

The whole screen tested about 3,600 compounds, of which about 3,600 (100%) were called active. Cut-off not given; nearly all actives show Ki up to about 18000 µM. The set was probably picked from earlier hits. This is one part of the list. Where a SMILES comes first, the peptide text is derived from it. Non-standard residues stand in square brackets, D forms with d. Square brackets hold non-standard residues; d marks the D form. Residues, ends and D or L forms follow the SMILES beside them. Peptide text beside a SMILES is read from it. [ ]: non-standard residue; d: D form. Orn(CH(NH2)2) = NC(N)NCCC[C@H](N)C(=O)O; Ahx = NCCCCCC(=O)O

This data set in a line: PubChem AID 977610. To be noted: PDB protein-ligand complexes, literature Ki.

Turning to `CC(C)C[C@H](NC(=O)[C@H](CS)NC(=O)[C@@H]1CCCN1C(=O)[C@@H](NC(=O)[C@@H]1CCCN1C(=O)[C@@H]1CCCN1C(=O)[C@H](CS)NC(=O)[C@H](Cc1ccc(O)cc1)NC(=O)[C@H](CC(N)=O)NC(=O)[C@@H](NC(=O)[C@H](CCC(N)=O)NC(=O)[C@H](CS)NC(=O)CN)C(C)C)C(C)C)C(N)=O` (H-GCQVNYCPPVPCL-NH2), the Ki (in general, a dissociation constant, usually derived from enzyme kinetics or from competition with a known ligand) (protein: urokinase-type plasminogen activator (uPA), PDB entry 4mny) is 1.96 µM (active).
Turning to `CC(C)C[C@H](NC(=O)[C@H](CC(C)C)NC(=O)[C@H](Cc1cnc[nH]1)NC(=O)[C@H](CCCNC(N)N)NC(=O)[C@H](CC(C)C)NC(=O)[C@H](CC(C)C)NC(=O)[C@H](CC(C)C)NC(=O)[C@@H]1CCCN1C(=O)[C@H](Cc1cnc[nH]1)NC(=O)[C@@H](N)CCCNC(N)N)C(=O)N[C@@H](CCC(N)=O)C(=O)N[C@@H](CC(N)=O)C(=O)O` (H-[Orn(CH(NH2)2)]HPLLL[Orn(CH(NH2)2)]HLLQN-OH), the Ki (protein: Estrogen receptor beta, PDB entry 4j24) was 0.05 µM (active).
Turning to `O=C(NCC1(C2NC(c3ccccc3)=CS2)CCOCC1)c1cccc(-c2noc(C(F)(F)F)n2)c1` (configuration not stated), the Ki (protein: HISTONE DEACETYLASE 7, PDB entry 3znr) was 0.036 µM (active).
With `Cc1ccc(Nc2ccccc2C(=O)O)c(C(=O)O)c1`, the inhibition constant (Ki) (protein: Anthranilate phosphoribosyltransferase, PDB entry 4gkm) was 6.8 µM (active).
For `O=C(O)c1ccccc1C(=O)O`, the inhibition constant (Ki) (protein: Nicotinate-nucleotide pyrophosphorylase [carboxylating], PDB entry 4kww) was 2.8 µM (active).
Turning to `O=C(O)c1ccccc1Nc1ccccc1C(=O)O`, the Ki (protein: Anthranilate phosphoribosyltransferase, PDB entry 4ij1) was 4 µM (active).
`O=C(O)c1ccccc1Nc1cccc(Nc2ccccc2C(=O)O)c1C(=O)O`: the Ki (protein: Anthranilate phosphoribosyltransferase, PDB entry 4m0r) was 6.2 µM (active).
Regarding `NC(=O)SCC(=O)Nc1ccccc1C(=O)O`, under “protein: Human cathepsin K mutant C25S, PDB entry 4leg”, the Ki was 28 µM (active).
Turning to `Cc1ccc(C(=O)O)c(Nc2c(C)cccc2C(=O)O)c1`, for the setting “protein: anthranilate phosphoribosyltransferase (AnPRT; trpD), PDB entry 4giu”, the Ki was 4.7 µM (active).
For the compound `Nc1ccn([C@@H]2O[C@H](CO)[C@@H](O)[C@H]2O[P+](O)(O)O)c(=O)n1`, the Ki (protein: Bos taurus ribonuclease A, PDB entry 1jvu) was 7 µM (active).
With `Nc1ccn([C@@H]2O[C@H](CO[P+](O)(O)O)[C@@H](O)[C@H]2O)c(=O)n1`, the Ki (protein: Bos taurus ribonuclease A, PDB entry 1rnm) was 844 µM (active).
Consider `Nc1ccn([C@@H]2O[C@H](CO)[C@@H](O[P+](O)(O)O)[C@H]2O)c(=O)n1`, for which the Ki (protein: Bos taurus ribonuclease A, PDB entry 1rpf) is 103 µM (active).
On to `Cc1cc(C)c(/C=N/NC(=O)[C@@H](N)Cc2c[nH]c3ccccc23)c(C)c1`, for which the Ki (protein: Endothiapepsin, PDB entry 4kup) is 6 µM (active).
Turning to `Cc1nn(C)c(C)c1Cc1nnc(-c2sc3ccccc3c2OC2CCNCC2)o1`, for the setting “protein: Plasmodium vivax N-myristoyltransferase, PDB entry 2yne”, the Ki was 0.0027 µM (active).
On to `CC[C@H](C)[C@H](NC(=O)[C@H](CO)NC(=O)[C@@H](NC(=O)[C@@H]1CCCN1C(=O)[C@H](Cc1c[nH]c2ccccc12)NC(=O)[C@@H](N)CCCNC(N)N)[C@@H](C)O)C(=O)N[C@@H](CC(C)C)C(=O)O` (H-[Orn(CH(NH2)2)]WPTSIL-OH), for which the Ki (protein: Golgi-associated PDZ and coiled-coil motif-containing protein, PDB entry 4e35) was 24 µM (active).
For the compound H-SRWPTTRL-OH, the Ki (protein: CFTR Associated Ligand (CAL) PDZ domain, PDB entry 4k76) was 4.5 µM (active).
Regarding `CC[C@H](C)[C@H](NC(=O)[C@H](CO)NC(=O)[C@@H](NC(=O)[C@@H]1CCCN1C(=O)[C@H](Cc1c[nH]c2ccccc12)NC(=O)[C@H](CCCNC(N)N)NC(=O)[C@@H](N)CO)[C@@H](C)O)C(=O)N[C@@H](CC(C)C)C(=O)O` (H-S[Orn(CH(NH2)2)]WPTSIL-OH), the Ki (protein: Tax1-binding protein 3, PDB entry 4e3b) was 0.9 µM (active).
With `CC[C@H](C)[C@H](NC(=O)[C@@H]1CCCN1C(=O)[C@H](CC(=O)O)NC(=O)[C@H](CC(C)C)NC(=O)[C@H](C)NC(=O)[C@@H](N)Cc1c[nH]c2ccccc12)C(=O)N[C@@H](C)C(=O)NCC(=O)N[C@@H](CCCCN)C(=O)N[C@@H](Cc1c[nH]c2ccccc12)C(=O)N[C@@H](CO)C(=O)N[C@@H](CCCNC(N)N)C(=O)O` (H-WALDPIAGKWS[Orn(CH(NH2)2)]-OH), for the setting “protein: Acyl-[acyl-carrier-protein]--UDP-N-acetylglucosamine O-acyltransferase, PDB entry 2aq9”, the Ki was 0.05 µM (active).
`CSCC[C@H](NC(C)=O)C(=O)N[C@@H](Cc1c[nH]c2ccccc12)C(=O)N[C@@H](CC(=O)O)C(=O)N[C@@H](Cc1ccccc1)C(=O)N[C@@H](CC(=O)O)C(=O)N[C@@H](CC(=O)O)C(=O)NCCCCCC(=O)N[C@@H](CCSC)C(=O)N1CCC[C@H]1C(=O)N1CCC[C@H]1C(=O)N[C@@H](C)C(=O)N[C@@H](CC(=O)O)C(=O)N[C@@H](CCC(=O)O)C(=O)N[C@@H](CC(=O)O)C(=O)N[C@@H](Cc1ccc(O)cc1)C(=O)N[C@@H](CO)C(=O)N1CCC[C@H]1C(N)=O` (Ac-MWDFDD[Ahx]MPPADEDYSP-NH2): where the note is “protein: interleukin-8(IL-8), PDB entry 1ilq”, the Ki is 13 µM (active).
In the case of `CC[C@H](C)[C@H](NC(=O)[C@H](CCCNC(N)N)NC(=O)CNC(=O)[C@@H](NC(=O)[C@@H](NC(=O)[C@@H](NC(=O)[C@@H](NC(=O)[C@H](CO)NC(=O)CN)C(C)C)C(C)C)[C@@H](C)CC)C(C)C)C(=O)N[C@H](C(=O)N[C@@H](CC(C)C)C(=O)N[C@@H](CO)C(=O)O)[C@@H](C)CC` (H-GSVVIVG[Orn(CH(NH2)2)]IILS-OH), for the setting “protein: HCV NS3 protease, PDB entry 1dxp”, the Ki was 0.027 µM (active).
Take H-GGGGGGAVPGSWPW-OH: the Ki (protein: Chymotrypsinogen A, PDB entry 1oxg) was 2.7e-05 µM (active).
On to `CCC(CC)O[C@@H]1CC(C(=O)O)=C[C@H](n2cc(C(C)(C)O)nn2)[C@H]1NC(C)=O`, for which the Ki (protein: Neuraminidase, PDB entry 4ks5) is 0.13 µM (active).
As for `CCC(CC)O[C@@H]1CC(C(=O)O)=C[C@H](n2cc(CCCO)nn2)[C@H]1NC(C)=O`, the inhibition constant Ki (protein: Neuraminidase, PDB entry 4ks3) was 0.43 µM (active).
As to `CCC(CC)O[C@@H]1CC(C(=O)O)=C[C@H](n2cc([C@H](O)CC)nn2)[C@H]1NC(C)=O`, the Ki (protein: Neuraminidase, PDB entry 4ks4) was 0.072 µM (active).
On to `CCn1c(O)cc(=O)n(CC)c1=S`, for which, under “protein: AmpC beta-lactamase, PDB entry 4kz8”, the Ki is 1600 µM (active).
Turning to `O=C(O)c1ccc(CCNS(=O)(=O)c2ccsc2C(=O)O)cc1`, for the setting “protein: AmpC beta-lactamase from E. coli, PDB entry 4jxv”, the inhibition constant Ki was 31 µM (active).
Take `O=C(O)C(=O)CO`: under “PDB entry 4mfe”, the Ki is 5400 µM (active).
